This is an account of results in PubChem BioAssay (NCATS).

“And” between values parts separate entries of the source, which are not always exact repeats. Equal values may be shown once. Results filed as inconclusive are left out. The source made the active and inactive calls. Unless noted, calls follow the shape of the dose curve; as a rule, active = well fitted curve in the direction sought with a large enough effect; inconclusive = small, poorly fitted or top-dose-only effect, or another doubt; inactive = no such curve, though single readings can be large; an effect the other way counts as inactive or inconclusive. Where only a bound is given, the exact number is not on record here.

Assay [1] is described as follows: Cell Viability - SK-N-SH (AID 435; calls by dose curve;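 also: potency is read from the fitted curve at half-maximal effect; compound exposure lasted 40 h at 37 °C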). The following applies: SK-N-SH neuroblastoma cell viability qHTS. Summed up: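 SK-N-SH human neuroblastoma cells (1500/well) were exposed to compounds in complete medium for 40 h at 37 °C, and intracellular ATP was then measured by CellTiter-Glo luminescence. AC50 was taken from Hill fits, normalized to DMSO and 100 uM tamoxifen.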

A short description of assay [2]: Cellular Toxicity (caspase-3) N2a (AID 665).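 Also: compound exposure lasted 16 h at 37 °C before readout.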 The note with it: N2a cells, luminescence, normalized: DMSO 0%, 10 µM staurosporine 100%; at 92.2 µM (top of the series). Summed up:
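Mouse N2a neuroblastoma cells (1500/well) were treated with compounds for 16 h at 37 °C, then caspase-3/7 activity was read by Caspase-Glo luminescence after 1 h at room temperature. Data were normalized to DMSO and 10 uM staurosporine; AC50 from Hill fits.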

Assay [3] can be described thus: Cell Viability - LYMP2-004 (AID 966). Also: nearly all actives have a fitted effect of over 65% in size. Also: potency is read from the fitted curve at half-maximal effect. The following applies: LYMP2-004 lymphoblastoid cell viability, qHTS; series mostly up to 92.2 µM. Put shortly:
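Human lymphoblastoid cells (2500/well) in complete medium were treated with compounds for 24 hr at 37 C, then intracellular ATP was measured by CellTiter-Glo luminescence. AC50 values came from Hill-equation fits of concentration-response data.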
In general terms: In qHTS, concentration-response curves come from the screen itself.

Assay [4] can be described thus: Cell Viability - LYMP2-018 (AID 985).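 Also: compound exposure lasted 24 hr at 37 °C; nearly all actives have a fitted effect of over 50% in size.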 Also: potency is read from the fitted curve at half-maximal effect. The following applies: LYMP2-018 lymphoblastoid cells, viability (qHTS); series mostly up to 92.2 µM. Summed up: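 Human lymphoblastoid cells (2500/well) were pre-incubated 5 hr at 37 C, then exposed to compounds for 24 hr at 37 C in complete medium. Viability was read as intracellular ATP by CellTiter-Glo luminescence; AC50 values came from Hill-equation fits.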

The nature of assay [5]: Cell Viability - LYMP2-022 (AID 987). Also: nearly all actives have a fitted effect of over 55% in size. Also: potency is read from the fitted curve at half-maximal effect. The following applies: LYMP2-022 lymphoblastoid cell viability; series mostly up to 92.2 µM. Put shortly:
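Human lymphoblastoid cells, 2500/well, preincubated 5 hr at 37 C, then exposed to compounds over a concentration range for 24 hr at 37 C in complete medium. Viability read as intracellular ATP by CellTiter-Glo luminescence after 30 min at room temperature; AC50 from Hill fits.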

Assay [6] is described as follows: Cell Viability - LYMP1-002 - Assay at 24 hr (AID 993). Also: potency is read from the fitted curve at half-maximal effect. The note with it: LYMP1-002 lymphoblastoid cells viability; series mostly up to 92.2 µM. Put shortly: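 Human lymphoblastoid LYMP1-002 cells, 2500/well in complete medium, were treated with compounds for 24 h at 37 C; intracellular ATP was read by CellTiter-Glo luminescence. AC50 values came from Hill-equation fits of qHTS concentration-response data.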

Assay [7] can be described thus: qHTS assay for small molecule activators of the nuclear factor-kappa B (NF-kB) signaling pathway (AID 651749; active = well fitted activation curve with a large enough effect in the signal ratio; the % refers to the signal ratio; also: % of control where 0% means no effect). The note with it: NF-kB-bla ME-180 cells, beta-lactamase FRET ratio, 16 h; activation: stronger effect = higher value. Summed up:
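Incubation lasted 16 hr at 37C in 5% CO2 after 23 nL compound addition to ME-180 NF-kB-bla cells. Activation appears as beta-lactamase-mediated FRET loss.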

Assay [8] addresses Nuclear receptor ROR-gamma (Homo sapiens) (UniProt P51449). Nature of the assay: qHTS assay for small molecule antagonists of the retinoid-related orphan receptor gamma (ROR-gamma) signaling pathway (AID 651802). Also: nearly all actives have a fitted effect of over 60% in size. Also: potency is read from the fitted curve at half-maximal effect. The note with it: ROR-gamma antagonist cell reporter assay; series mostly up to 92.2 µM. Put shortly:
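CHO cells carrying TET-inducible ROR-gamma and an ROR response element–luciferase reporter were exposed to compound, then induced with doxycycline. After 16hr at 37C, luminescence was read; lower signal indicates antagonism.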

Assay [9] relates to HIV-1 nucleocapsid protein NCp7 (binding to TG oligonucleotide). As to the kind of experiment: HIV Nucleocapsid (AID 346; call rule not given here;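 also: potency is read from the fitted curve at half-maximal effect; potency is for inhibitors that block NC binding and lower polarization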). The following applies: HIV-1 NC / fluorescein-TGTGTGTG probe, fluorescence polarization. Summed up:
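HIV-1 NC (100 nM) binding to fluorescein-labelled ssDNA TG4xF (10 nM) in Hepes pH 7.5, 250mM NaCl, 1uM ZnCl2, TCEP and 2-mercaptoethanol; compounds pin-transferred, 1 hr room temperature, fluorescence polarization read on CCD imager.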
In general terms: In fluorescence polarisation assays a small probe gives low polarisation when free and higher when bound to something large.

The nature of assay [10]: qHTS Assay for Identification of Small Molecule Agonists for Thrombopoietin (TPO) Signaling Pathway (AID 917). Also: % is scaled to controls: 0 for no effect and ±100 for the full control effect. The following applies: TPO signaling pathway reporter cells, agonist qHTS; series mostly up to 38.5 µM. Summed up: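 Murine Ba/F3 cells stably expressing human TPO receptor and a Glycoprotein IIb promoter–luciferase reporter were IL-3-starved overnight, then treated with compounds plus TPO (26 pM final, its EC50) for 24 hrs at 37 C; luminescence was read.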

Assay [11] can be described thus: MultiTox-Fluor Cytotoxicity Assay - LYMP1-002 - Live Cells (AID 955). Also: % is scaled to controls: 0 for no effect and ±100 for the full control effect. The following applies: LYMP1-002 lymphoblastoid live-cell protease fluorescence viability; series mostly up to 46.1 µM. Summed up: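 Human lymphoblastoid LYMP1-002 cells, 2500/well in complete medium, rested 5 hr at 37 C, then exposed to compounds for 16 hr at 37 C. Live-cell protease cleavage of GF-AFC read by fluorescence (Ex/Em 405/510) after 60 min at room temperature; AC50 from Hill fits.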

Assay [12] is described as follows: Cell Viability - LYMP2-013 (AID 970).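 Also: 0% = DMSO only and full inhibition = tetraoctylammonium bromide control; nearly all actives have a fitted effect of over 55% in size.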 The following applies: LYMP2-013 lymphoblastoid cells viability; series mostly up to 92.2 µM. Summed up: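 Human lymphoblastoid cells, 2500/well, were preincubated 5 hr at 37 C, then treated with compounds for 24 hr at 37 C in complete medium. Intracellular ATP was read by CellTiter-Glo luminescence; AC50 from Hill-equation fits of concentration-response data.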

Assay [13] in a line: Cell Viability - LYMP2-017 (AID 972). Also: % is scaled to controls: 0 for no effect and ±100 for the full control effect; nearly all actives have a fitted effect of over 55% in size. The note with it: LYMP2-017 lymphoblastoid cell viability; series mostly up to 92.2 µM. Put shortly:
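Human lymphoblastoid cells (2500/well) were seeded in complete medium, held 5 hr at 37 C, then exposed to compounds for 24 hr at 37 C. Intracellular ATP was read by CellTiter-Glo luminescence after 30 min at room temperature, with AC50 values from Hill-equation fits.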

The nature of assay [14]: Cell Viability - LYMP2-007 (AID 979).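 Also: cells exposed to compound for 24 h before reading; 0% = DMSO only and the negative end = 92 µM tetraoctylammonium bromide; nearly all actives have a fitted effect of over 60% in size.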 The note with it: LYMP2-007 lymphoblastoid cell viability; series mostly up to 92.2 µM. Summed up:
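Human lymphoblastoid cells (2500/well) were plated in complete medium, incubated 5 hr at 37 C, then exposed to compounds for 24 hr at 37 C. Intracellular ATP was read by CellTiter-Glo luminescence after 30 min at room temperature; AC50 from Hill fits.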

The nature of assay [15]: qHTS assay to identify small molecules that stimulate interleukin-8 (IL-8) secretion (AID 651758; active = well fitted activation curve with a large enough effect in the signal ratio; the % refers to the signal ratio; also: potency is read from the fitted curve at half-maximal effect; as to activation: 0% is about no effect). The following applies: HTRF ratio (665/615); series mostly up to 92.2 µM. Put shortly: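 THP-1 cells (2000/well) exposed to compound 16 h at 37 C; secreted IL-8 then detected by HTRF with cryptate- and XL665-labelled anti-IL-8 antibody pair after 1-3 h at room temperature.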

In assay [16] the target is Bile acid receptor (Homo sapiens) (UniProt Q96RI1). As to the kind of experiment: qHTS assay for small molecule agonists of farnesoid X receptor signaling (AID 588527; calls by dose curve;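 also: 0% = vehicle basal and 100% = reference agonist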). The following applies: HEK293T FXR-UAS-bla, beta-lactamase ratio, 16 h; stronger effect = higher value. Summed up: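 FXR-UAS-bla HEK293T cells (10% dialyzed FBS) preincubated 5-7 h at 37 C, then compounds at up to 92 uM for 16 h at 37 C. CCF4 beta-lactamase read-out after 2 h RT. Normalized to chenodeoxycholic acid (100 uM) and DMSO; Hill fit gave EC50 and efficacy.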
Sequence of Bile acid receptor (Homo sapiens) (Q96RI1 whole entry, looked up): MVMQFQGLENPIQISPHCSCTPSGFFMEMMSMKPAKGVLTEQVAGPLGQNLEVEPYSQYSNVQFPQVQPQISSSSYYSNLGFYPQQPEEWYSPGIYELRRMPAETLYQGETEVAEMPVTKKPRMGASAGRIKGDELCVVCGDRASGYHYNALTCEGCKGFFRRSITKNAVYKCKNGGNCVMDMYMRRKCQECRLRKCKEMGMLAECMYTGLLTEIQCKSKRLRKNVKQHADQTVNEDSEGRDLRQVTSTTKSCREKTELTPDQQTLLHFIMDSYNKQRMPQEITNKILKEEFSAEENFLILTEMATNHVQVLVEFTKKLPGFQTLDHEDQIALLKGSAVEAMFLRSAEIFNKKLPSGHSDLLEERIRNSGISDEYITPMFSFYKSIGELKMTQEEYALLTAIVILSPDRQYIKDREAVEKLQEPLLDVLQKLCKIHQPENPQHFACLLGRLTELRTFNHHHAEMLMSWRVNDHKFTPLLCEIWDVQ

Assay [17] is described as follows: qHTS assay for small molecule activators of the p53 signaling pathway (AID 651743; active = well fitted activation curve with a large enough effect in the signal ratio, not every such curve was filed as active; the % refers to the signal ratio; also: % of control where 0% means no effect). The following applies: HCT-116 p53RE-bla, beta-lactamase FRET ratio, 16 h; activation: stronger effect = higher value. Put shortly: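 HCT-116 p53RE-bla, 4,000 cells/well; 5 h settle; cpd/DMSO 16 h, 37 C; LiveBLAzer B/G 2 h RT; fluorescence intensity.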
The nature of assay [18]: Cell Viability - LYMP2-001 (AID 921). Also: nearly all actives have a fitted effect of over 70% in size. Also: potency is read from the fitted curve at half-maximal effect. The note with it: LYMP2-001 lymphoblastoid cell viability; series mostly up to 92.2 µM. Put shortly:
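Human lymphoblastoid cells (Coriell), 2500 per well, were preincubated 5 hr at 37 C, then exposed to compounds in complete medium for 24 hr at 37 C. Cellular ATP was read by CellTiter-Glo luminescence; AC50 from Hill fits of concentration-response data.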

Assay [19] is described as follows: qHTS assay for small molecule antagonists of peroxisome proliferator-activated receptor delta signaling (AID 588535; active = well fitted inhibition curve with a large enough effect in the signal ratio, with a control signal flat, not every such curve was filed as active; the % refers to the signal ratio;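 as to max response: cells co-treated with a PPAR-delta agonist as stimulator during compound exposure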). The note with it: HEK293T PPARd-UAS-bla, beta-lactamase FRET ratio, 18 h; 460 nm channel. Put shortly: (§1)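 Cells were seeded at 4000 per well in assay medium containing 2% charcoal/dextran FBS and held 5 hrs at 37 C. Compounds were then added for 18 hrs. CCF4 substrate was applied for 2 hrs at room temperature before fluorescence reading.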

Assay [20] has as its target Peroxisome proliferator-activated receptor delta (Homo sapiens) (UniProt Q03181). The assay is described as above. The following applies: HEK293T PPARd-UAS-bla, beta-lactamase FRET ratio, 18 h; series mostly up to 76.7 µM. Summed up:
as §1

Sequence of Peroxisome proliferator-activated receptor delta (Homo sapiens) (Q03181 whole entry, looked up): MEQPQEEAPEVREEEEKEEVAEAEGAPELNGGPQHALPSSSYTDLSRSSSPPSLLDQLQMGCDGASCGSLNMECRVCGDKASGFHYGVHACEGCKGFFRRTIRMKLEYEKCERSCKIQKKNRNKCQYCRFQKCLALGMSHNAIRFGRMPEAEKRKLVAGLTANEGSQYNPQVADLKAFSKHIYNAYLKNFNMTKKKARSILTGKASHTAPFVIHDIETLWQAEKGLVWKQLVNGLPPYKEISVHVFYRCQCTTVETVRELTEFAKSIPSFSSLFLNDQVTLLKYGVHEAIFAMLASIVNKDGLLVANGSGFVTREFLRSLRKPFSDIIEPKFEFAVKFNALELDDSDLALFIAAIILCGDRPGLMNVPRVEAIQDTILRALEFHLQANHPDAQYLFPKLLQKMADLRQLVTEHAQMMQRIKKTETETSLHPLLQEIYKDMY
Sequence of Nuclear receptor ROR-gamma (Homo sapiens) (P51449 whole entry, looked up): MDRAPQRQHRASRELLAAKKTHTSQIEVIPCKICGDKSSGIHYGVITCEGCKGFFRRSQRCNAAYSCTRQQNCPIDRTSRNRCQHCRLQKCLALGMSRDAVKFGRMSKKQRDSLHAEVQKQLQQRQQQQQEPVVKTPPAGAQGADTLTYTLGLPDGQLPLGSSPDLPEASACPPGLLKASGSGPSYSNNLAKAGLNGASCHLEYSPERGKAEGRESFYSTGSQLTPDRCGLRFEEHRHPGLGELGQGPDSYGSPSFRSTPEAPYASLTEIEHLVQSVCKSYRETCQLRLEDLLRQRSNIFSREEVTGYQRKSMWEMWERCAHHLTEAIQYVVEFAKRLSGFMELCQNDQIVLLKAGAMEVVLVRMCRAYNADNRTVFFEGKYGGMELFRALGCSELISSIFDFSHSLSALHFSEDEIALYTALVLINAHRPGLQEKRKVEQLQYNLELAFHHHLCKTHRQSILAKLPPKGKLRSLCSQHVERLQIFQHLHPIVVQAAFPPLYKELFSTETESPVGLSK

For `ClC1=C(Cl)C2(Cl)C3C4CC(C5OC45)C3C1(Cl)C2(Cl)Cl` (centres undefined), the Potency was > 92 µM (inactive) in assay [1]; 20 µM (active) in [3]; 39.8 µM (active) in assay [4]; 39.8 µM (active) in assay [5]; 12.6 µM (active) in [6]; 13.3 µM (active) in [8]. Also, the caspase-3 activation in assay [2] is -1.24% (inactive). The activation in [7] was -0.275% (inactive).
Regarding `CN1CC[C@@]2(CCCN(C(=O)c3ccco3)C2)C1`, the Potency in assay [9] was > 20 µM (inactive).
As for `CC[C@@]1(c2ccc(N)cc2)CCC(=O)NC1=O`, in assay [10], the call was inactive.
Regarding `CCNc1nc(Cl)nc(NC(C)C)n1`, the caspase-3 activation in [2] was -0.492% (inactive). Also, in [11], the compound was classed as inactive. Besides, the Potency result in [3], in assay [12], in assay [13], in [14], in assay [5] and in assay [6] was “inactive” in each case. Further, in assay [15], the Potency result was “inactive”.
On to `O=S1OCC2C(CO1)C1(Cl)C(Cl)=C(Cl)C2(Cl)C1(Cl)Cl` (centres undefined), for which the caspase-3 activation in [2] is 12.4% (inactive). Besides, the call in assay [11] was inactive. For the same compound, the Potency entry in assay [4] was “inactive”. For the same compound, the activation was 2.02% (inactive) in assay [16], -4.01% (inactive) in [17] and 1.74% (inactive) in assay [7]. Moreover, in assay [15], the Potency was 66.8 µM (active).
For the compound `COc1ccc(OC)c([C@H](O)[C@H](C)N)c1`, in assay [10], the result was inactive.
Regarding `O=C(Nc1cccc(F)c1)N1CCC2(CC1)CCN(C(=O)Oc1ccccc1)CC2`, the Potency in [9] is > 20 µM (inactive).
Consider `COC(=O)NC(=S)Nc1ccccc1NC(=S)NC(=O)OC`, for which the caspase-3 activation in assay [2] was 0.433% (inactive). The Potency entry in assay [18], in assay [13], in assay [14], in [4], in [5] and in assay [20] was “inactive” throughout. For the same compound, in assay [8], the Potency entry was “inactive”. For the same compound, the compound was classed as inactive in assay [11]. The activation in assay [16] is 1.1% (inactive) and -0.86% (inactive); in assay [17], 0% (inactive) and 3.95% (inactive); in assay [7], 0.272% (inactive) and -1.52% (inactive). Moreover, in [19], the max response is -30.4% and 40.5%.
For `CS(=N)(=O)CC[C@@H](N)C(=O)O` (some centres undefined), the call in [10] was inactive.
Same read-out and setting: the result for `C#CCN(C)[C@@H](C)Cc1ccccc1` reads “inactive”.
Take `CCc1cccc(CC)c1N(COC)C(=O)CCl`: the Potency was > 92 µM (inactive) in [1] and 39.8 µM (active) in [4]. In addition, in [2], the caspase-3 activation is 4.56% (inactive). For the same compound, in assay [11], the result was inactive. In addition, the Potency entry in assay [6] was “inactive”. In addition, the activation in [16] was -2.1% (inactive).
Regarding `N#Cc1ccc(CN2CCC3(CC2)CCN(C(=O)Oc2ccccc2)CC3)cc1`, the Potency in assay [9] was > 20 µM (inactive).
On to `C[N+]1(C)[C@@H]2CC[C@H]1CC(OC(=O)[C@@H](CO)c1ccccc1)C2` (some centres undefined), for which the result in assay [10] was inactive.
Take `COc1ccc(NC(=O)N2CCC3(CC2)CCN(C(=O)Oc2ccccc2)CC3)cc1`: the Potency in assay [9] is > 20 µM (inactive).
As to `C[C@]12CC[C@H](O)C[C@@H]1CC[C@H]1[C@H]2CC[C@]2(C)C(=O)CC[C@@H]12`, the outcome in [10] was inactive.
Turning to `ClC1=C(Cl)C2(Cl)C3C(Cl)C=CC3C1(Cl)C2(Cl)Cl` (centres undefined), in assay [2], the caspase-3 activation is -3.13% (inactive). The max response in [19] was -19.5%. In addition, the Potency result in assay [20] is “inactive”. Moreover, in [17], the activation was 1.8% (inactive). Moreover, the Potency in assay [15] is 26.6 µM (active).
Consider `ClC1=C(Cl)C2(Cl)C3C4C=CC(C4)C3C1(Cl)C2(Cl)Cl` (centres undefined), for which the Potency in [1] is > 92 µM (inactive); in assay [18], 39.8 µM (active); in [15] it was 42.2 µM (active); in [8], 23.7 µM (active). Further, in assay [17], the activation is 0.0105% (inactive).
Take `NC[C@H](O)c1ccc(O)cc1`: the call in [10] was inactive.
As to `Cc1nc2cnc(N3CCNCC3)nc2n(C)c1=O`, the Potency in assay [9] was > 20 µM (inactive).
For `c1ccc(N=Nc2ccccc2)cc1`, the Potency result in assay [18], in assay [3] and in assay [5] was “inactive” throughout. The activation in [17] is -2.32% (inactive) and -5.83% (inactive).
